In ChEMBL document CHEMBL4296182, “CO-ADD screening of NIH NCI Diversity Set V”:
Results with a measured potency or affinity are listed apart.

system: Klebsiella pneumoniae; conditions: Concentration 20 uM; ASSAY_TEST Inhibition of Bacterial Growth; detection method Absorption (OD600); MEDIA CAMHB; plate type 384well; NBS; CORNING #3640; time 18 hr

How did the Inhibition turn out when `Oc1ncnc(CN2CCCCC2)c1O` was run?
The Inhibition was 2.35%.

For `CCOC(=O)Cc1cc(O)c2cc(C)ccc2n1`, which Inhibition is on record?
Its Inhibition is 2.93%.

Which Inhibition does the source give for `Sc1nc2c[nH]c(S)nc-2n1` here?
Its Inhibition is 15.98%.

Which Inhibition does the source give for `O=C(O)c1ccc(N2CCCCC2)cc1O` here?
The Inhibition was 12.65%.

With `NC(CC(=O)Nc1cc(C(F)(F)F)ccc1Cl)=NO` as the compound, how does the Inhibition read?
Its Inhibition is 22.22%.

`Cc1c(O)ccc2c(O)c(NC(=O)c3ccc4c(c3)CCC(C)(C)O4)c(=O)oc12` [CYCLONOVOBIOCIC ACID] was tested. Which Inhibition did it give?
The Inhibition was 4.57%.

Which Inhibition does the source give for `CS(=O)(=O)O.Cc1cc2c(cc1[N+](=O)[O-])NC(CNC(C)C)CC2` (stereo not drawn) here?
The Inhibition was 6.82%.

`O=C(O)CSc1ccc(NC(=O)Nc2ccccc2F)cc1` was tested. Which Inhibition did it give?
Its Inhibition is 17.8%.

For `O=C(O)c1ccccc1-n1c2ccccc2c2ccccc21`, which Inhibition is on record?
The Inhibition was 10.24%.

How did the Inhibition turn out when `C#CCNc1ccc(C(=O)OCC)cc1` was run?
Its Inhibition is 11.49%.

How did the Inhibition turn out when `CCOC(=O)N1C/C(=C\c2ccccc2)C(=O)/C(=C/c2ccccc2)C1` was run?
Its Inhibition is 12.83%.

Which Inhibition does the source give for `CC(C)(C)NC1=NCCNC(c2ccccc2)=C1.CS(=O)(=O)O` here?
Its Inhibition is 11.55%.

Which Inhibition does the source give for `Nc1ccccc1C(=O)Nc1ccc(Cl)cc1Cl` here?
The Inhibition was 0.81%.

With `CN(c1cccnc1)c1[nH]cnc2nncc1-2` as the compound, how does the Inhibition read?
Its Inhibition is -0.91%.

How did the Inhibition turn out when `O=C(c1ccccc1)c1ccccc1C(=O)c1ccccc1` was run?
The Inhibition was 16.03%.

How did the Inhibition turn out when `c1ccc(-n2nnnc2-c2cccc3ccccc23)cc1` was run?
Its Inhibition is 3.86%.

`CN1N=C/C(=C/NC(N)=O)C1=O` was tested. Which Inhibition did it give?
The Inhibition was 2.78%.

How did the Inhibition turn out when `CCCCC(=O)N1CCCC(C)C1` (stereo not drawn) was run?
The Inhibition was -3.93%.

`CN(C)S(=O)(=O)Nc1ccccn1` was tested. Which Inhibition did it give?
The Inhibition was 17.6%.

`Nc1ncnc2c1ncn2C1C=C(CO)C(O)C1O` (stereo not drawn) was tested. Which Inhibition did it give?
The Inhibition was 9.87%.

With `Cc1cc(OCCCCOc2ccc(C#N)cc2)ccc1[N+](=O)[O-]` as the compound, how does the Inhibition read?
Its Inhibition is 7.99%.

With `CC1=CC(C)(C(Cl)(Cl)Cl)C(C)=C/C1=N/O` (stereo not drawn) as the compound, how does the Inhibition read?
Its Inhibition is 12.76%.

With `CCOC(=O)c1c(C)nc(C)c(C(=O)OCC)c1-c1ccc(OC)cc1` as the compound, how does the Inhibition read?
The Inhibition was 2.6%.

Which Inhibition does the source give for `CCOC(=O)C(=O)Cc1cccnn1` here?
The Inhibition was 15.16%.

Which Inhibition does the source give for `COc1ccc([N+](=O)[O-])cc1NS(=O)(=O)c1ccc(C)cc1` here?
Its Inhibition is 9.82%.

`CC(=O)Oc1ccc(OC(C)=O)c2c1CC1(C)OC1(C)C2` (stereo not drawn) was tested. Which Inhibition did it give?
The Inhibition was 9.63%.

How did the Inhibition turn out when `CCOc1ccc(Nc2c3ccccc3nc3ccccc23)cc1` was run?
The Inhibition was 0.35%.

With `CS/C(=C\c1ccc(C(=O)c2ccc(C)cc2)n1C)[S+](C)[O-]` (stereo not drawn) as the compound, how does the Inhibition read?
The Inhibition was 18.35%.

For `COC(=O)C1=C(C)NC(C)=C(C(=O)OC)C(N2C(=O)CCC2=O)C1` (stereo not drawn), which Inhibition is on record?
Its Inhibition is 9.26%.

How did the Inhibition turn out when `Cc1ccc(S(=O)(=O)CCOC(=O)CNC(=O)OCc2ccccc2)cc1` was run?
Its Inhibition is 12.65%.

With `CC(=O)Nc1cccc(NC(C)=O)n1` as the compound, how does the Inhibition read?
Its Inhibition is 13.05%.

How did the Inhibition turn out when `Nc1nc(SCc2ccccn2)c2ncn(C3OC(CO)C(O)C3O)c2n1` (stereo not drawn) was run?
Its Inhibition is 10.89%.

`Cn1ncc2c(Nc3cccc(Cl)c3)nc(Nc3cccc(Cl)c3)nc21` was tested. Which Inhibition did it give?
Its Inhibition is 11.58%.

`Oc1ccc(Nc2ccnc3cc(Cl)ccc23)cc1` was tested. Which Inhibition did it give?
The Inhibition was 17.31%.

`CN(C)c1ncnc2c1ncn2-c1ccccc1` was tested. Which Inhibition did it give?
Its Inhibition is 6.41%.

`Cc1nc([N+](=O)[O-])cn1-c1nc2ccccn2c1[N+](=O)[O-]` was tested. Which Inhibition did it give?
Its Inhibition is 11.88%.

`Oc1ccc(/C=C\c2cnccn2)cc1` was tested. Which Inhibition did it give?
The Inhibition was 16.23%.

`O=C(O)C(Cc1ccccc1N(CCO)CCO)N1C(=O)c2ccccc2C1=O` (stereo not drawn) was tested. Which Inhibition did it give?
Its Inhibition is 11.57%.

How did the Inhibition turn out when `Nc1ncncc1-c1ccc2ccccc2c1` was run?
Its Inhibition is 17.13%.

system: Candida albicans; conditions: 20 µM

How did the Inhibition turn out when `Oc1ncnc(CN2CCCCC2)c1O` was run?
The Inhibition was -1.92%.

With `CCOC(=O)Cc1cc(O)c2cc(C)ccc2n1` as the compound, how does the Inhibition read?
The Inhibition was -1.04%.

With `Sc1nc2c[nH]c(S)nc-2n1` as the compound, how does the Inhibition read?
Its Inhibition is 5.35%.

Which Inhibition does the source give for `O=C(O)c1ccc(N2CCCCC2)cc1O` here?
The Inhibition was 8.64%.

With `NC(CC(=O)Nc1cc(C(F)(F)F)ccc1Cl)=NO` as the compound, how does the Inhibition read?
The Inhibition was 3.79%.

Which Inhibition does the source give for `Cc1c(O)ccc2c(O)c(NC(=O)c3ccc4c(c3)CCC(C)(C)O4)c(=O)oc12` [CYCLONOVOBIOCIC ACID] here?
Its Inhibition is 4.26%.

How did the Inhibition turn out when `CS(=O)(=O)O.Cc1cc2c(cc1[N+](=O)[O-])NC(CNC(C)C)CC2` (stereo not drawn) was run?
The Inhibition was -0.29%.

For `O=C(O)CSc1ccc(NC(=O)Nc2ccccc2F)cc1`, which Inhibition is on record?
The Inhibition was -1.57%.

For `O=C(O)c1ccccc1-n1c2ccccc2c2ccccc21`, which Inhibition is on record?
The Inhibition was 4.15%.

Which Inhibition does the source give for `C#CCNc1ccc(C(=O)OCC)cc1` here?
The Inhibition was 5%.

Which Inhibition does the source give for `CCOC(=O)N1C/C(=C\c2ccccc2)C(=O)/C(=C/c2ccccc2)C1` here?
The Inhibition was 6.37%.

With `CC(C)(C)NC1=NCCNC(c2ccccc2)=C1.CS(=O)(=O)O` as the compound, how does the Inhibition read?
The Inhibition was 1.18%.

With `Nc1ccccc1C(=O)Nc1ccc(Cl)cc1Cl` as the compound, how does the Inhibition read?
The Inhibition was 3.17%.

With `CN(c1cccnc1)c1[nH]cnc2nncc1-2` as the compound, how does the Inhibition read?
Its Inhibition is 0.07%.

With `O=C(c1ccccc1)c1ccccc1C(=O)c1ccccc1` as the compound, how does the Inhibition read?
The Inhibition was 2.49%.

`c1ccc(-n2nnnc2-c2cccc3ccccc23)cc1` was tested. Which Inhibition did it give?
Its Inhibition is 8.07%.

How did the Inhibition turn out when `CN1N=C/C(=C/NC(N)=O)C1=O` was run?
The Inhibition was 0.49%.

`CCCCC(=O)N1CCCC(C)C1` (stereo not drawn) was tested. Which Inhibition did it give?
Its Inhibition is 4.76%.

How did the Inhibition turn out when `CN(C)S(=O)(=O)Nc1ccccn1` was run?
The Inhibition was 5.95%.

How did the Inhibition turn out when `Nc1ncnc2c1ncn2C1C=C(CO)C(O)C1O` (stereo not drawn) was run?
Its Inhibition is 1.07%.

For `Cc1cc(OCCCCOc2ccc(C#N)cc2)ccc1[N+](=O)[O-]`, which Inhibition is on record?
Its Inhibition is 7.31%.

Which Inhibition does the source give for `CC1=CC(C)(C(Cl)(Cl)Cl)C(C)=C/C1=N/O` (stereo not drawn) here?
Its Inhibition is 4.85%.

For `CCOC(=O)c1c(C)nc(C)c(C(=O)OCC)c1-c1ccc(OC)cc1`, which Inhibition is on record?
Its Inhibition is 6.74%.

For `CCOC(=O)C(=O)Cc1cccnn1`, which Inhibition is on record?
Its Inhibition is 9.85%.

For `COc1ccc([N+](=O)[O-])cc1NS(=O)(=O)c1ccc(C)cc1`, which Inhibition is on record?
The Inhibition was 5.66%.

With `CC(=O)Oc1ccc(OC(C)=O)c2c1CC1(C)OC1(C)C2` (stereo not drawn) as the compound, how does the Inhibition read?
Its Inhibition is -0.12%.

For `CCOc1ccc(Nc2c3ccccc3nc3ccccc23)cc1`, which Inhibition is on record?
The Inhibition was -0.79%.

For `CS/C(=C\c1ccc(C(=O)c2ccc(C)cc2)n1C)[S+](C)[O-]` (stereo not drawn), which Inhibition is on record?
The Inhibition was 3.75%.

Which Inhibition does the source give for `COC(=O)C1=C(C)NC(C)=C(C(=O)OC)C(N2C(=O)CCC2=O)C1` (stereo not drawn) here?
The Inhibition was 2.3%.

With `Cc1ccc(S(=O)(=O)CCOC(=O)CNC(=O)OCc2ccccc2)cc1` as the compound, how does the Inhibition read?
The Inhibition was 2.97%.

Which Inhibition does the source give for `CC(=O)Nc1cccc(NC(C)=O)n1` here?
The Inhibition was -2.4%.

`Nc1nc(SCc2ccccn2)c2ncn(C3OC(CO)C(O)C3O)c2n1` (stereo not drawn) was tested. Which Inhibition did it give?
Its Inhibition is -1.39%.

`Cn1ncc2c(Nc3cccc(Cl)c3)nc(Nc3cccc(Cl)c3)nc21` was tested. Which Inhibition did it give?
The Inhibition was -1.22%.

With `Oc1ccc(Nc2ccnc3cc(Cl)ccc23)cc1` as the compound, how does the Inhibition read?
Its Inhibition is 0.86%.

How did the Inhibition turn out when `CN(C)c1ncnc2c1ncn2-c1ccccc1` was run?
The Inhibition was 1.36%.

For `Cc1nc([N+](=O)[O-])cn1-c1nc2ccccn2c1[N+](=O)[O-]`, which Inhibition is on record?
Its Inhibition is 4.75%.

Which Inhibition does the source give for `Oc1ccc(/C=C\c2cnccn2)cc1` here?
Its Inhibition is 1.24%.

For `O=C(O)C(Cc1ccccc1N(CCO)CCO)N1C(=O)c2ccccc2C1=O` (stereo not drawn), which Inhibition is on record?
Its Inhibition is 0.11%.

For `Nc1ncncc1-c1ccc2ccccc2c1`, which Inhibition is on record?
Its Inhibition is 5.79%.
